Measured values taken from PubChem BioAssay AID1159580 (chemical genetic matrix, 2015).
Where “and” joins values, the source holds several entries; their conditions need not be identical. Identical values can stand only once. About 2,000 (36%) of roughly 5,500 compounds were called active. About 18% were inconclusive and are not listed. No stated cut-off is given here; in the data, active means normalized growth mostly below about 0.91 (no sharp cut-off); inconclusive means no clear call, values can overlap the other calls; inactive means mostly above about 0.92. Some of the results follow.

Experiment: chemical genetic growth profiling, strain panel (AID 1159580);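 further: tested at 20 µM; growth read once vehicle control cultures reached saturation at 30 °C; 1 = growth at the plate median or of vehicle wells; lower values mean less growth of the strain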
Conditions: S. cerevisiae deletion strains, growth OD

Measured: normalized growth

c1ccc(CN(CC2=NCCN2)c2ccccc2)cc1
inactive: locus YAL013W, strain DEP1, active compounds read low 1.01 | locus YAL021C, strain ccr4, active compounds read low 0.973 | locus YAL026C, strain drs2, active compounds read low 0.999 | locus YAL030W, strain snc1, active compounds read low 1.01 | locus YBL061C, strain skt5, active compounds read low 1.03 | locus YBR009C, strain hhf1, active compounds read low 0.998 | locus YBR021W, strain FUR4, active compounds read low 1.02 | locus YBR023C, strain chs3, active compounds read low 1.02 | locus YBR171W, strain sec66, active compounds read low 1.02 | locus YBR229C, strain ROT2, active compounds read low 1 | locus YBR231C, strain swc5, active compounds read low 0.999 | locus YBR279W, strain paf1, active compounds read low 1.02 | locus YCL011C, strain gbp2, active compounds read low 0.989 | locus YCL016C, strain dcc1, active compounds read low 0.976 | locus YCL029C, strain bik1, active compounds read low 1.01 | locus YCL069W, strain vba3, active compounds read low 1.02 | locus YCR088W, strain abp1, active compounds read low 1.01 | locus YDL005C, strain med2, active compounds read low 1.01 | locus YDL035C, strain GPR1, active compounds read low 1.02 | locus YDL040C, strain nat1, active compounds read low 1.02 | locus YDL074C, strain BRE1, active compounds read low 1.01 | locus YDL101C, strain DUN1, active compounds read low 1.01 | locus YDL134C, strain PPH21, active compounds read low 1.01 | locus YDL185W, strain tfp1, active compounds read low 1 | locus YDL192W, strain arf1, active compounds read low 1 | locus YDR001C, strain nth1, active compounds read low 1.01 | locus YDR069C, strain doa4, active compounds read low 1.02 | locus YDR101C, strain arx1, active compounds read low 0.994 | locus YDR137W, strain rgp1, active compounds read low 0.967 | locus YDR159W, strain sac3, active compounds read low 1 | locus YDR162C, strain NBP2, active compounds read low 1.03 | locus YDR195W, strain ref2 1.02 | locus YDR297W, strain sur2, active compounds read low 1.01 | locus YDR318W, strain mcm21, active compounds read low 0.992 | locus YDR334W, strain swr1, active compounds read low 1.02 | locus YDR335W, strain msn5, active compounds read low 1 | locus YDR388W, active compounds read low 1.01 | locus YDR392W, strain spt3, active compounds read low 0.961 | locus YDR502C, strain sam2, active compounds read low 1 | locus YEL003W, strain gim4, active compounds read low 1.03 | locus YEL037C, strain rad23, active compounds read low 1.01 | locus YEL061C, strain CIN8 (second series), active compounds read low 1.01 | locus YEL061C, strain CIN8, active compounds read low 1.01 | locus YER015W, strain faa2, active compounds read low 0.999 | locus YER016W, strain bim1, active compounds read low 1.01 | locus YER110C, active compounds read low 0.992 | locus YER111C, strain swi4, active compounds read low 1.03 | locus YER155C, strain BEM2 (second series), active compounds read low 1.04 | locus YER155C, strain BEM2, active compounds read low 0.997 | locus YER167W, strain BCK2, active compounds read low 1.01 | locus YFR010W, strain ubp6, active compounds read low 1.02 | locus YGL078C, strain dbp3, active compounds read low 0.997 | locus YGL086W, strain mad1, active compounds read low 0.997 | locus YGL167C, strain pmr1, active compounds read low 1.03 | locus YGL173C, strain kem1, active compounds read low 1.03 | locus YGL227W, strain vid30, active compounds read low 1.01 | locus YGL240W, strain doc1, active compounds read low 1.04 | locus YGL248W, strain PDE1, active compounds read low 1 | locus YGL253W, strain hxk2, active compounds read low 1 | locus YGR135W, strain pre9, active compounds read low 1 | locus YGR252W, strain gcn5, active compounds read low 0.997 | locus YHR013C, strain ard1, active compounds read low 0.972 | locus YHR027C, strain rpn1, active compounds read low 1.02 | locus YHR030C, strain SLT2, active compounds read low 1.01 and 1.02 | locus YHR079C, strain IRE1 (second series), active compounds read low 0.995 | locus YHR079C, strain IRE1, active compounds read low 1.03 | locus YHR094C, strain hxt1, active compounds read low 1 | locus YHR129C, strain ARP1, active compounds read low 1.01 | locus YHR142W, strain chs7, active compounds read low 1 | locus YHR200W, strain rpn10, active compounds read low 1.01 | locus YIL066C, strain RNR3, active compounds read low 1.03 | locus YIL073C, strain SPO22, active compounds read low 1 | locus YIL125W, strain kgd1, active compounds read low 1 | locus YIR030C, strain dcg1, active compounds read low 0.991 | locus YJL092W, strain hpr5, active compounds read low 1.03 | locus YJL095W, strain BCK1 (second series), active compounds read low 1.01 | locus YJL095W, strain BCK1, active compounds read low 1.02 and 1.04 | locus YJL115W, strain asf1, active compounds read low 0.999 | locus YJL129C, strain trk1, active compounds read low 1.03 | locus YJL134W, strain LCB3, active compounds read low 1.01 | locus YJL154C, strain vps35, active compounds read low 1.01 | locus YJL164C, strain tpk1, active compounds read low 0.974 | locus YJL166W, strain qcr8, active compounds read low 1.03 | locus YJL168C, strain set2, active compounds read low 0.993 | locus YJL187C, strain SWE1 (second series), active compounds read low 1.01 | locus YJR043C, strain POL32, active compounds read low 1.01 | locus YJR066W, strain TOR1, active compounds read low 0.983 | locus YKL009W, strain mrt4, active compounds read low 0.994 | locus YKL068W, active compounds read low 1 | locus YKL085W, strain MDH1 (second series), active compounds read low 1.01 | locus YKL085W, strain MDH1, active compounds read low 1.01 | locus YKL160W, strain elf1, active compounds read low 1.02 | locus YKR001C, strain vps1, active compounds read low 0.997 | locus YKR026C, strain gcn3, active compounds read low 0.97 | locus YKR091W, strain srl3, active compounds read low 0.999 | locus YLL001W, strain dnm1, active compounds read low 1.03 | locus YLL026W, active compounds read low 1.02 | locus YLL041C, strain sdh2, active compounds read low 1.01 | locus YLR027C, strain aat2, active compounds read low 0.993 | locus YLR039C, strain RIC1, active compounds read low 0.993 | locus YLR058C, strain SHM2, active compounds read low 1.01 | locus YLR102C, strain apc9, active compounds read low 0.998 | locus YLR113W, strain HOG1, active compounds read low 1.04 | locus YLR221C, strain rsa3, active compounds read low 1.01 | locus YLR258W, strain gsy2, active compounds read low 0.992 | locus YLR262C, strain YPT6 (second series), active compounds read low 1.01 | locus YLR262C, strain YPT6, active compounds read low 1.04 | locus YLR268W, strain sec22, active compounds read low 0.999 | locus YLR320W, strain mms22, active compounds read low 0.982 | locus YLR330W, strain CHS5, active compounds read low 1.01 | locus YLR342W, strain FKS1 (second series), active compounds read low 1.03 | locus YLR342W, strain FKS1, active compounds read low 1.02 | locus YLR357W, strain rsc2, active compounds read low 1.03 | locus YLR370C, strain arc18, active compounds read low 1 | locus YLR371W, strain rom2, active compounds read low 1.01 | locus YLR384C, strain iki3, active compounds read low 1.02 | locus YLR418C, strain cdc73, active compounds read low 1.02 | locus YML016C, strain PPZ1, active compounds read low 1 | locus YML032C, strain rad52, active compounds read low 0.993 | locus YML120C, strain ndi1, active compounds read low 1.03 | locus YML124C, strain tub3, active compounds read low 0.992 | locus YMR058W, strain fet3, active compounds read low 1.01 | locus YMR078C, strain ctf18, active compounds read low 1 | locus YMR125W, strain sto1, active compounds read low 1.01 | locus YMR129W, active compounds read low 1.02 | locus YMR205C, strain PFK2, active compounds read low 1.02 | locus YMR223W, strain ubp8, active compounds read low 1 | locus YMR231W, strain pep5, active compounds read low 1 | locus YMR307W, strain GAS1, active compounds read low 1.08 | locus YNL067W, strain RPL9B, active compounds read low 1.02 | locus YNL071W, strain lat1, active compounds read low 0.999 | locus YNL183C, strain NPR1, active compounds read low 0.975 | locus YNL209W, strain ssb2, active compounds read low 0.996 | locus YNL233W, strain BNI4, active compounds read low 1 | locus YNL248C, strain rpa49, active compounds read low 0.987 | locus YNL250W, strain rad50, active compounds read low 0.992 | locus YNL271C, strain bni1, active compounds read low 0.995 | locus YNL298W, strain CLA4, active compounds read low 1.01 | locus YNL307C, strain MCK1, active compounds read low 1 | locus YNL322C, strain KRE1 (second series), active compounds read low 1.01 | locus YNR049C, strain mso1, active compounds read low 1.01 | locus YNR052C, strain pop2, active compounds read low 0.996 | locus YOL012C, strain htz1 0.89 | locus YOL147C, strain pex11, active compounds read low 1 | locus YOR001W, strain rrp6, active compounds read low 1.02 | locus YOR061W, strain CKA2, active compounds read low 1.01 | locus YOR069W, strain VPS5, active compounds read low 1 | locus YOR070C, strain gyp1, active compounds read low 1 | locus YOR080W, strain dia2, active compounds read low 1.01 | locus YOR083W, strain WHI5, active compounds read low 1.02 | locus YOR106W, strain vam3, active compounds read low 1.03 | locus YOR136W, strain idh2, active compounds read low 1 | locus YOR144C, strain elg1, active compounds read low 0.998 | locus YOR184W, strain ser1, active compounds read low 1.01 | locus YOR231W, strain MKK1, active compounds read low 1.06 | locus YOR265W, strain rbl2, active compounds read low 1.01 | locus YOR270C, strain vph1, active compounds read low 0.988 | locus YOR290C, strain snf2, active compounds read low 0.969 | locus YOR316C, strain cot1, active compounds read low 1 | locus YPL051W, strain arl3, active compounds read low 1.03 | locus YPL078C, strain atp4, active compounds read low 1.04 | locus YPL106C, strain sse1, active compounds read low 0.998 | locus YPL240C, strain hsp82, active compounds read low 0.97 | locus YPL241C, strain CIN2, active compounds read low 1.01 | locus YPL256C, strain CLN2, active compounds read low 1.06 | locus YPR119W, strain clb2, active compounds read low 0.991 | locus YPR141C, strain kar3, active compounds read low 1 | locus YPR163C, strain tif3, active compounds read low 1.01 | locus YPR167C, strain met16, active compounds read low 0.996 | strain wtn01, active compounds read low 0.99
